Inhibition data for 99 compounds are collected here from PubChem BioAssay AID811 (The Scripps Research Institute Molecular Screening Center, 2007).

The whole screen tested about 16,000 compounds, of which about 10 (0.06%) were called active. The full list was thinned out, with actives kept by preference. Unmarked numbers belong to inactive results. Rule as the data show it: active = inhibition above about 45%; inactive = the rest.

The target in this assay is Toll-like receptor 4 (Homo sapiens) (UniProt O00206). Nature of the assay: inhibitors of human TLR4-MyD88 binding (AID 811). The following applies: Cell-based TLR4-MyD88 binding inhibition assay; at 10 µM; hits give high values.
Chain of Toll-like receptor 4 (Homo sapiens) (O00206 whole entry, looked up): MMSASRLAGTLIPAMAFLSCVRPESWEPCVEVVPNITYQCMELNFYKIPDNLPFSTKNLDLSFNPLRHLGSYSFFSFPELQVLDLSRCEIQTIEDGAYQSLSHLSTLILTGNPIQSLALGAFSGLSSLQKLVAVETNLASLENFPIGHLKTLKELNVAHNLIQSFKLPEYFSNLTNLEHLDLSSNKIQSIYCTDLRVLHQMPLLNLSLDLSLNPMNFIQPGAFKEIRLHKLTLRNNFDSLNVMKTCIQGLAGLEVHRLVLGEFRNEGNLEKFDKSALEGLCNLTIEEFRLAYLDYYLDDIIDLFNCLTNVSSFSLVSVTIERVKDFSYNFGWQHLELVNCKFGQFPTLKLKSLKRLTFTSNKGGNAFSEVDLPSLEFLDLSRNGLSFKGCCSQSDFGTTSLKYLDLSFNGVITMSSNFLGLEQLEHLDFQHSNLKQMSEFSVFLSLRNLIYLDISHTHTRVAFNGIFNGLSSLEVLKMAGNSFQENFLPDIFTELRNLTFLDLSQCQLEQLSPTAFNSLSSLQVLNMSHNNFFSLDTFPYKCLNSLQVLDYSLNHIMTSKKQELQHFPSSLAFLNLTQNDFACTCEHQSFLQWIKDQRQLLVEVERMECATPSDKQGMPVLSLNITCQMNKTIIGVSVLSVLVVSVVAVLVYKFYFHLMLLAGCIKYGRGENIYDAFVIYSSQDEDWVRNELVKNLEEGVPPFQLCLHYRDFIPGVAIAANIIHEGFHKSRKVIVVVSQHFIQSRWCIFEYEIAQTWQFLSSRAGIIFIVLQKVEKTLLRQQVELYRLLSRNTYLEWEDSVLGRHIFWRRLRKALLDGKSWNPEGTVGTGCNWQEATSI
In the case of `CSc1sc(C(N)=O)cc1C#N`, the inhibition is -2.28%.
Consider `Oc1ccc(-n2cncn2)cc1`, for which the inhibition was -7.43%.
In the case of `N#Cc1c(C(F)(F)F)cc(-c2cccs2)nc1N1CCCCC1`, the inhibition is -4.83%.
Next, `CCOC(=O)CNC(=O)c1ccc(-c2cccc([N+](=O)[O-])c2)o1`: 2.51%.
For the compound `N/C(=N\S(=O)(=O)c1ccc(Cl)cc1)N1CCOCC1`, the inhibition was -3.11%.
Turning to `O=C(Oc1ccccc1N1CCCCC1)c1sc2ccccc2c1Cl`, the inhibition is 4.69%.
In the case of `CCCN(CCC)S(=O)(=O)c1ccc(C(=O)O/N=C(\C)c2ccccc2O)cc1`, the inhibition is 0.96%.
Turning to `CCOC(=O)c1cc(CC)sc1NC(=O)c1cccc(C(F)(F)F)c1`, the inhibition was 1.92%.
Consider `CCOC(=O)CN1C(=O)/C(=C\c2ccc(C)o2)N=C1c1ccccc1`, for which the inhibition was 0.42%.
As for `Cc1nc(C(F)(F)F)ccc1C(=O)NC1CCCc2ccccc21` (centres undefined), the inhibition is 0.52%.
Consider `N/C(=N\OC(=O)c1cccc(Cl)c1)c1ccc2nonc2c1`, for which the inhibition was 1.32%.
Consider `O=C(c1ccc(Oc2ccc(Cl)cc2)c([N+](=O)[O-])c1)N1CCCC1`, for which the inhibition was 0.91%.
Take `Cc1ccc(C(=O)N2CCN(c3cccc4[nH]ccc34)CC2)cc1`: the inhibition is -3.77%.
With `COc1ccc(OCCC(=O)NNC(=S)Nc2cc(Cl)ccc2Cl)cc1`, the inhibition is -3.16%.
For `CSc1sc(C(=O)Nc2cccc(C(F)(F)F)c2)cc1S(=O)(=O)C(C)C`, the inhibition is 0%.
For `O=C(NNc1ccccc1C(F)(F)F)NS(=O)(=O)c1ccc(Cl)cc1`, the inhibition was 2.98%.
Regarding `COc1ccccc1NC(=O)c1ccc(C#Cc2ccccc2)o1`, the inhibition was -2.2%.
In the case of `CCOC(=O)c1ccc2nc(C(F)(F)F)cc(N3CCN(Cc4ccccc4)CC3)c2c1`, the inhibition was 3.69%.
With `O=C(N/N=C/c1ccc(Cl)cc1Cl)/C(=C/c1cccs1)NC(=O)c1ccccc1`, the inhibition is -7.21%.
For the compound `Cc1ccc(S(=O)(=O)NNC(=O)c2ccccc2N)cc1`, the inhibition was -4.45%.
Next, `CC(CC(=O)O)Oc1ccc(Cl)cc1[N+](=O)[O-]` (centres undefined): -0.53%.
On to `Cc1nnc(Sc2ccc([N+](=O)[O-])c(Sc3nnc(C)s3)n2)s1`, for which the inhibition was -6.36%.
Regarding `COc1ccc(/C=N/Nc2nc(C)cc(=O)[nH]2)c(OC)c1`, the inhibition is -3.66%.
Next, `CC(C)S(=O)(=O)/C(C#N)=C/NN1CCOCC1`: -3.92%; `N#Cc1c(N)nc2c3c1NC(O)(c1ccccc1)C(C#N)C3c1cc(Cl)ccc1O2` (centres undefined): -1.34%; `N#Cc1nccnc1N1CCN(c2ccccc2)CC1`: 10.5%.
The figure for `CCOC(=O)c1cc(C)n(-c2cccc([N+](=O)[O-])c2)c1-c1ccccc1` is -2.88%; for `CCCN(CCC)S(=O)(=O)c1ccc(C(=O)NNC(=O)c2cc(OC)c(OC)c(OC)c2)cc1` it is -4.25%; for `CCOC(=O)c1sc(SC)c(-c2ccccc2)c1N` it is 2.9%.
Take `N#Cc1c(-c2cccs2)oc(-n2cccc2)c1-c1cc(Br)cs1`: the inhibition is 6.38%.
Consider `CC1(C)CC(=O)C=C(N2CCOCC2)C1`, for which the inhibition was -0.03%.
Take `CCOc1cc(-c2cccs2)nc(N)n1`: the inhibition is 1.81%.
On to `CSc1nc(N/C=C(\C#N)C(=O)c2cccs2)n2nc(C)cc2n1`, for which the inhibition is -2.59%.
On to `O=[N+]([O-])c1ccc2c(c1)CCN2S(=O)(=O)c1ccccc1`, for which the inhibition is -5.05%.
The figure for `CCc1ccnc(NS(=O)(=O)c2ccc3c(c2)OCCO3)c1` is -7.82%; for `O=c1[nH]c2cc(Cl)c(Cl)cc2n1-c1ccncc1` it is -5.56%; for `COC(=O)c1cnc(N2CCCN(C(=O)C3COc4ccccc4O3)CC2)nc1C(F)(F)F` (centres undefined) it is -1.67%.
For `CCN(CCN1C(=O)CCC1=O)c1cccc(NC(C)=O)c1`, the inhibition was -4.21%.
The figure for `N#CC(c1cc2ccccc2cn1)c1ccc2c(c1[N+](=O)[O-])C(=O)c1ccccc1C2=O` (centres undefined) is 8.07%; for `CNC(=O)c1ccccc1I` it is -1.84%; for `O=C(CSc1c(F)c(F)c(C(=O)O)c(F)c1F)Nc1cccc(C(F)(F)F)c1` it is 7.76%.
Take `Cc1cc(-c2noc(-c3cccs3)n2)no1`: the inhibition was -6.63%.
`Cc1cc(NCc2cccnc2)no1`: the inhibition was -4.99%.
`O=C(Nc1ccccc1N1CCOCC1)C1CCN(c2nccc(C(F)(F)F)n2)CC1`: the inhibition is 1.1%.
Next, `O=S(=O)(Nc1ccc2[nH]ccc2c1)c1cccs1`: 14.7%; `C/C(=N\O)C(C)(C)Nc1ccc(C(C)(C)C)cc1`: 0.91%; `Cc1nn(C)c(C)c1Sc1nccc(-c2cccnc2)n1`: -8.01%.
As to `O=C(Nc1ccccc1C(=O)NCc1c(F)cccc1Cl)c1ccccc1Cl`, the inhibition is 2.65%.
For `O=C(CCc1ccc(O)cc1)N/N=C/c1cc(Cl)cc(Cl)c1O`, the inhibition is -1.07%.
`Cn1cc(C(=O)Nc2ccc(F)c(Cl)c2)c(N)n1`: the inhibition is -11.3%.
Take `Cc1c(S(=O)(=O)c2ccc(Cl)cc2)csc1C(=O)Nc1ccc2c(c1)OCCO2`: the inhibition was -2.01%.
`Cc1cc(C)nc(N/C=C(\C#N)S(=O)(=O)c2ccc(Cl)cc2)n1`: the inhibition was -13%.
Take `Cc1c(C)c(C)c(CSC(=N)CC#N)c(C)c1C`: the inhibition was 1.02%.
Take `Nc1c(-c2nnc(SCC(=O)c3ccccc3)o2)cnn1-c1ccccc1`: the inhibition is -5.52%.
With `FC(F)(F)c1cccc(NC(=S)NNc2nccc(C(F)(F)F)n2)c1`, the inhibition was 14.4%.
As to `COC(=O)c1sccc1-c1ccc(/C(C)=N/NC(N)=O)o1`, the inhibition was 0.98%.
As to `FC(F)(F)c1csc(N/N=C/c2ccccc2Cl)n1`, the inhibition was -1.14%.
The figure for `CCOc1ccc(C(N)=O)c(SCC(=O)O)c1` is -4.29%.
The figure for `O=c1oc2c3ccccc3c3oc(=O)sc3c2s1` is 50.3% (active); for `CC(C)(C)c1ccc(C(=O)CC(N)=O)cc1` it is -4.12%; for `CC(=O)Nc1ccc(/C(N)=N/O)cc1` it is 1.86%.
`O=c1[nH]c2ccccc2s1`: the inhibition is 2.88%.
The figure for `O=C(CCSc1nc2ccccc2o1)N1CCc2cc([N+](=O)[O-])ccc21` is -4.41%.
Next, `CSc1c(C#N)c(N)nc(SCC(=O)c2ccc(OC(F)F)cc2)c1C#N`: 1.37%; `CC(=O)c1ccc(C#Cc2ccccc2)cc1`: -5.26%.
`Cn1cccc1-c1n[nH]c(=S)n1-c1ccc(Cl)cc1Cl`: the inhibition is 9.51%.
For `Cc1ccccc1NC(=O)NCc1ccco1`, the inhibition was 0.5%.
As to `Cc1nc2sc(-c3ccccc3)cc2c(=O)o1`, the inhibition is 4.05%.
For `CS/C(=N\S(=O)(=O)c1ccccc1)NNc1ccccc1`, the inhibition is -1.96%.
Turning to `CC1(C)CC(=O)c2c(NCc3ccco3)sc(C#N)c2C1`, the inhibition was 8.27%.
With `CS(=O)(=O)c1ccc(C(=O)Nc2cccc(Cl)c2)cc1`, the inhibition was -0.58%.
As for `O=C(O)c1ccccc1/C=N/Nc1cc(Cl)ccc1Cl`, the inhibition was -2.5%.
In the case of `CCOC(=O)c1cnc2c(S(=O)(=O)C(C)C)csc2c1Sc1cccc(Cl)c1`, the inhibition was -1.87%.
The figure for `Oc1[nH]c2ccc(F)cc2c1N=NC(=S)NC1CC2C=CC1C2` (centres undefined) is -1.4%; for `CC1=NCCNC(C)=C1N1CCOCC1` it is 2.33%.
Take `Cc1ccc(N(C)NC(=O)Nc2ccc(Cl)cc2)nn1`: the inhibition was 12.1%.
Consider `COc1ccc(OC)c(CCCc2cc(OC)ccc2OC)c1`, for which the inhibition is -1.32%.
Take `CN(C)c1cc(-c2cc(Cl)sc2Cl)oc(=O)c1Cl`: the inhibition was -4.82%.
In the case of `O=C1C=C(SCC(=O)c2ccccc2)SC(c2ccc(Cl)cc2)C1` (centres undefined), the inhibition is -2.02%.
For `OCCNc1nc2ccccc2[nH]1`, the inhibition is -3.29%.
The figure for `N#C/C(=C\c1ccsc1Sc1ccc(Cl)cc1)S(=O)(=O)c1ccc(Cl)cc1` is -3.72%; for `OCCNC(=S)Nc1ccccc1-c1ccccc1` it is 6.35%.
Take `N#Cc1cccnc1NNC(=O)c1ccccc1C(=O)O`: the inhibition was 4.06%.
For the compound `CN(C)C(=S)Nc1ccc(Br)cc1Cl`, the inhibition is -2.8%.
The figure for `COc1cccc(OCc2ccccc2)c1C#N` is -5%; for `CCCCc1ccc(S(N)(=O)=O)cc1` it is -0.44%; for `Cc1onc(-c2ccccc2)c1CNS(=O)(=O)c1ccc(-c2ccccn2)s1` it is -0.5%.
For `Cn1cnnc1SC/C=C/c1ccccc1`, the inhibition is -13.5%.
With `CCOC(=O)c1c(NS(=O)(=O)c2cccc3nsnc23)sc(C)c1C`, the inhibition is -17.3%.
The figure for `N#CCc1ccc(OC(=O)c2cccnc2)cc1` is -3.47%; for `C=CCn1c(SCC(=O)Nc2nnc(-c3cccs3)s2)nnc1-c1ccco1` it is -3.96%.
`COC(=O)/C=C/c1cn(C2OCC(CO)C2O)c(=O)[nH]c1=O` (centres undefined): the inhibition was 5.73%.
In the case of `NC(=O)c1cccc2c1OCCO2`, the inhibition is 10.1%.
For the compound `O=C(NC(=O)c1ccno1)Nc1ccccc1Cl`, the inhibition was -1.38%.
On to `N/C(=N\OC(=O)c1ccc([N+](=O)[O-])o1)c1ccc(OCc2ccc(Cl)cc2)c(Cl)c1`, for which the inhibition was -0.21%.
On to `CCCc1nc(N)ncc1C(=O)OCC`, for which the inhibition is -3.52%.
For the compound `CCOC(=O)C1=C(C)NC(=O)NC1c1ccc(-c2cccc([N+](=O)[O-])c2)o1` (centres undefined), the inhibition was -3.21%.
As for `N#CCSc1ccc2ccccc2c1`, the inhibition was -1.93%.
Consider `CC(C)[C@H]1COC(c2cccc(C3=N[C@@H](C(C)C)CO3)n2)=N1`, for which the inhibition is 5.5%.
